Screens: PubChem, National Center for Advancing Translational Sciences (NCATS)
Sfp inh: inhibitors of Bacillus subtilis Sfp phosphopantetheinyl transferase. 310,000 tested, 3.5% active. Q9F4F7. Potency, µM, for the others: largest response in the series, negative = inhibition, usual class: inhibitors. Biochemical Sfp PPTase activity, qHTS. AID 1490;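 note: the enzyme is Sfp with the accession as filed and its product quenches rhodamine fluorescence; 0% = enzyme reaction without inhibitor and -100% = no enzyme wells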
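Reaction rates are the 30-min fluorescence difference (ex 525, em 598 nm) in wells containing 15 nM Sfp, 5 uM rhodamine-CoA and 12.5 uM BHQ-2-YbbR at pH 7.6 with 10 mM MgCl2.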
HP1b binding inh: inhibitors of HP1-beta chromodomain binding to methylated histone tails; AlphaScreen HP1-beta / biotin-H3K9me3 peptide binding; Potency, µM (titrated, usually from 114 µM), for the others: top-dose activity change, negative = inhibition, most hits filed as inhibitors; 390,000 tested, 0.56% active; note: nearly all actives have a fitted effect of over 70% in size
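AlphaScreen: HP1-beta (50 nM) preformed 30 min with biotin-H3(1-18)K9me3 peptide (50 nM) in PBS pH 7.4, 0.01% Tween-20. Compound added for 30 min at RT, then streptavidin donor/nickel chelate acceptor beads (10 ug/mL) for 30 min.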
G9a block: inhibitors of human histone lysine methyltransferase G9a; G9a H3K9 monomethylation, AlphaScreen, 2 h; AID 504332; Potency, µM (series often up to 102 µM), for the others: top-dose activity, negative = inhibition, usual class: inhibitors; 350,000 tested, 8.8% active; note: % is set by controls: 0 for no effect and ±100 for the full control effect; nearly all actives have a fitted effect of over 75% in size
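G9a (20 nM) was preincubated 15 min with compound, then reacted 2 h at room temperature with 500 nM biotin-H3K9 peptide and 20 µM SAM. Monomethyl-H3K9 detected by AlphaScreen using anti-H3K9me1 antibody.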
JMJD2A Tudor inh: blocks the human JMJD2A Tudor domain | AlphaScreen JMJD2A-Tudor / H3K4me3 peptide binding | Potency, µM (doses to about 114 µM), for inactives: at the highest dose activity change, negative = inhibition, actives largely listed as inhibitors | 390,000 tested, 4.4% active | O75164; note: % is set by controls: 0 for no effect and ±100 for the full control effect; nearly all actives have a fitted effect of over 50% in size
BAZ2B inh: BAZ2B (human) inhibition; AID 504333; Q9UIF8; AlphaScreen BAZ2B-H3K14Ac peptide displacement; Potency, µM (highest dose often 114 µM), for the others: at the top dose activity change, negative = inhibition, usual class: inhibitors; 360,000 tested, 4.4% active; note: % is set by controls: 0 for no effect and ±100 for the full control effect; nearly all actives have a fitted effect of over 60% in size
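BAZ2B (50 nM) with biotin-H3(5-23)K14Ac peptide (50 nM) in PBS pH 7.4, 0.01% Tween-20, preformed 30 min, then compound 30 min at room temperature; top concentration 110uM. AlphaScreen streptavidin donor/nickel chelate acceptor beads (10 ug/mL final), 20 min dark, signal read.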
TDP1 inh: TDP1 (human) enzyme inhibition. Q9NUW8. 350,000 tested, 0.28% active. Potency, µM (doses to about 130 µM), inactives show at the top dose activity change, negative = inhibition, actives largely listed as inhibitors. AID 485290. recombinant TDP1, AlphaScreen DNA substrate cleavage; note: % is set by controls: 0 for no effect and ±100 for the full control effect; nearly all actives have a fitted effect of over 40% in size
Target sequence (Q9NUW8 whole entry, looked up): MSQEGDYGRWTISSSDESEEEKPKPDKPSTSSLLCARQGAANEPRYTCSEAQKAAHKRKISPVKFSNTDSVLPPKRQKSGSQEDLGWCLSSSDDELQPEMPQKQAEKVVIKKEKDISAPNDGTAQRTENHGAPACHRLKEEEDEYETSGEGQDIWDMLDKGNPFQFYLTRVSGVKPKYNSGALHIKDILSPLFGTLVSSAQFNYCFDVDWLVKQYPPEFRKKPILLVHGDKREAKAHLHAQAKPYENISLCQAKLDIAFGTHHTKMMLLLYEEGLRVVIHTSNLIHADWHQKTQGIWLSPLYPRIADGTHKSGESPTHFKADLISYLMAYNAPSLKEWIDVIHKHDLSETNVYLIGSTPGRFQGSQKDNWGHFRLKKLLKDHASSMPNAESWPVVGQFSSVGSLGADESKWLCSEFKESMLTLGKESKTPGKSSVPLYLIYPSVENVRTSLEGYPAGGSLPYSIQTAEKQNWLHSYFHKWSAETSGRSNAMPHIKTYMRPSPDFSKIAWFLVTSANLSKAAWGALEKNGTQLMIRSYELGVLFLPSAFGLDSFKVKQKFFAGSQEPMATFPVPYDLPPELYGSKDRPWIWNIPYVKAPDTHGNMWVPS
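Here, a 5' biotin and 3' phosphotyrosine-FITC DNA oligonucleotide reports Tdp1 activity: intact substrate bridges AlphaScreen beads, while cleavage leaves a 3' phosphate and drops signal. All incubations at room temperature.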
* hit, by the source's call; ? = inconclusive; . = no result shown; ! = not confirmed by another sample; [ ] = dose if it differs, or a comment. Most compounds without a hit are left out; they make up all but 12% or so of the library. Calls come from the whole dose curve; as a rule, active = well fitted curve in the direction sought with a large enough effect; inconclusive = small, poorly fitted or top-dose-only effect, or another doubt; inactive = no such curve, though single readings can be large; an effect the other way counts as inactive or inconclusive. Potency is the fitted concentration of half-maximal effect.

SMILES	Sfp inh	HP1b binding inh	G9a block	JMJD2A Tudor inh	BAZ2B inh	TDP1 inh
COc1ccc2[nH]c(C)c(CCN(Cc3cccs3)C(=S)Nc3ccccc3)c2c1	-2.0%	?	?	?	?	7.6%
CCCN(C(=O)NCc1noc2ccc(C)cc12)c1ccc(Cl)c(Cl)c1	.	93.6%	5.9%[59 µM]	25.6%	3.1%	-7.7%
C=CCn1c(-c2c[nH]c3ccccc23)n[nH]c1=S	-16.9%	13.9%	3.98µM*	6.31µM*	-0.1%	9.0%
Cc1ccc(S(=O)(=O)NC(C)C(=O)Nc2ccc3c(c2)OCO3)cc1 (stereo not given)	5.8%	16.5%	50.1µM*	-7.6%	11.4%	-2.3%
O=C(Sc1n[nH]c(=O)[nH]c1=O)c1ccccc1	.	?	.	7.08µM*	.	.
Fc1ccc(SCCc2ccncc2)cc1	-0.5%	29.0%	50.1µM*!	-6.5%	22.4µM*!	-2.1%
CCN(Cc1ccncc1)C(=O)c1cc(COc2ccc(F)cc2F)on1	-3.6%	56.4%	39.8µM*	-15.1%	-19.4%	3.9%
COC(Cn1c(-c2cccc(S(=O)(=O)N(C)C)c2)n[nH]c1=S)OC	-11.5%	-0.5%	10µM*	7.94µM*	.	0.0%
COc1ccc(/C=C/C(=O)NC(=S)Nc2cc([N+](=O)[O-])ccc2O)cc1OC	-6.2%	?	28.2µM*	89.1µM*	?	-13.5%
O=C1/C(=C/c2ccc(O)c(O)c2)SC(=S)N1Nc1ccccc1	-7.7%	7.08µM*	10µM*	10µM*	3.55µM*	8.1%
O=C(CN1C(=O)C2CC=CCC2C1=O)Nc1ccc(OC(F)(F)F)cc1 (stereo not given)	.	32.7%	14.2%[59 µM]	2.0%	-2.1%	0.7%
Cc1cc(C)c(OCCN(C)C)c(Cl)c1	-17.7%	?	11.2µM*	3.55µM*	50.1µM*	-4.3%
Cc1cc(C)n(-c2nc(NCC3CCCO3)c3c4c(sc3n2)COC(C)(C)C4)n1 (stereo not given)	-2.2%	33.6%	1.78µM*	-15.2%	10.1%	5.6%
COCCNc1nc(C)nc2c1nc(-c1ccccc1)n2CCN1CCCCC1	29.9%	.	.	.	.	3.9%
CCOC(=O)c1c(NC(=O)C(C)Sc2cccc[n+]2[O-])sc2c1CCN(Cc1ccccc1)C2 (stereo not given)	17.2%	-9.9%	8.91µM*	?	-9.8%	2.7%
CC1=NN(c2ccccc2)C(=O)/C1=C/c1cccc(C)c1	-6.1%	-0.6%[57 µM]	50.1µM*	-31.0%	?	.
COc1ccccc1CNC(=O)c1sc2nc3n(c(=O)c2c1C)CCC3	.	40.4%	-0.9%[59 µM]	-14.1%	-26.4%	-2.6%
COc1cccc(CNC(=O)CN2C(=O)CSc3c2c(C)nn3-c2ccccc2)c1	.	23.3%	15.5%[59 µM]	-6.7%	-11.5%	3.2%
O=Cc1cn(CC(=O)N2CCCCCC2)c2ccccc12	-1.6%	17.9%	-23.2%	-17.4%	0.8%	.
Cc1cccc(N(CC(O)Cn2c3ccccc3c3ccccc32)S(=O)(=O)c2ccc(F)cc2)c1 (stereo not given)	.	22.6%	-10.3%[59 µM]	-12.4%	-11.4%	1.1%
CCOC(=O)Cc1csc(NC(=O)CSc2nc(=O)[nH]c3c2CCCC3)n1	.	31.3%	-11.0%	-11.0%	-7.8%	0.6%
Cc1ccc2c(CNC3CCCCC3)c(C(=O)O)n(Cc3ccc(F)cc3)c2c1	.	35.5%	4.0%[59 µM]	8.8%	-3.6%	5.1%
CCCCC(=O)NC(c1ccccc1Cl)c1ccc2cccnc2c1O (stereo not given)	7.2%	52.3%	.	-13.6%	9.2%	.
CC(Sc1nnc(NC2CCCCC2)s1)C(=O)Nc1ccc2c(c1)C(=O)c1ccccc1C2=O (stereo not given)	5.8%	-17.3%	3.55µM*	?	-35.9%	8.2%
COc1cc(C)c(CN2CCN(c3ncccn3)CC2)cc1C	.	?	.	50.1µM*	.	.
COc1ccccc1NC(=O)C1=C(C)Nc2nc(-c3ccco3)nn2C1c1ccccc1 (stereo not given)	.	1.3%	7.0%[59 µM]	-30.8%	-19.6%	.
Cc1cc(Br)cc(C)c1NC(=O)c1sc2ncn(Cc3cccc(F)c3)c(=O)c2c1C	.	49.6%	-18.0%[59 µM]	-10.3%	2.6%	1.9%
Cc1[nH]c2ccccc2c1NC(=O)CN1CCN(c2cccc(C(F)(F)F)c2)CC1	-9.2%	-26.2%	?	?	50.1µM*	5.1%
CC(/C=N/NC(=O)CSc1n[nH]c(=O)[nH]c1=O)=C\c1ccccc1	15.3%	16.2%	12.6%	2.7%	1.4%	2.4%
